From PMC5540273 (PLoS ONE, 2017)

Columns and labels:
Settings in all cases: concentration: 1 μM, replicates: in singlicate; n = 1
[1] = system: PRKCH
[2] = system: PRKCI
[3] = system: PRKCQ
[4] = system: PRKD1
[5] = system: PRKD2
[6] = system: PRKD3
[7] = system: PRKG1
[8] = system: PRKG2
[9] = system: T1, PRKR
T1 construct: gene EIF2AK2

[10] = system: PRKX
[11] = system: PRP4
[12] = system: T2, PYK2
T2 construct: gene PTK2B

[13] = system: QSK
[14] = system: RAF1
[15] = system: RET
[16] = system: RIOK1
[17] = system: RIOK2
[18] = system: RIOK3
[19] = system: RIPK1
[20] = system: RIPK2
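Also: KINOMEscan kinase panel screen.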

SMILES | %Inh [1] | %Inh [2] | %Inh [3] | %Inh [4] | %Inh [5] | %Inh [6] | %Inh [7] | %Inh [8] | %Inh [9] | %Inh [10] | %Inh [11] | %Inh [12] | %Inh [13] | %Inh [14] | %Inh [15] | %Inh [16] | %Inh [17] | %Inh [18] | %Inh [19] | %Inh [20]
Cc1ccc(-c2nc(Nc3ccncc3)c3ccccc3n2)s1 [GSK189015] | 29% | 20% | 29% | 18% | 14% | 22% | 12% | 0% | 0% | 19% | 0% | 0% | 6% | 12% | 13% | 45% | 26% | 23% | 0% | 10%
Cn1cnc2c(N)ncnc21 [SKF-97623] | 0% | 0% | 0% | 52% | 1% | 0% | 6% | 92.2% | 0% | 0% | 22% | 0% | 0% | 0% | 0% | 0% | 0% | 0% | 10% | 0%
CCCCc1nn2ncccc2c1-c1ccnc(NC2CC2)n1 [GW684374] | 0% | 8% | 0% | 0% | 0% | 16% | 0% | 0% | 10% | 4% | 26% | 0% | 0% | 2% | 0% | 39% | 13% | 24% | 0% | 2%
COC(=O)C(NC(=O)NC1CCN(c2ccnc(Nc3ccc(F)cc3)n2)C1)c1ccccc1 (stereo not shown) [GSK1379712] | 0% | 24% | 3% | 0% | 14% | 4% | 0% | 0% | 0% | 12% | 33% | 0% | 6% | 0% | 2% | 13% | 0% | 3% | 20% | 20%
CC(=O)c1c(C)c2cnc(Nc3ccc(N4CCNCC4)cn3)nc2n(C2CCCC2)c1=O | 0% | 5% | 0% | 0% | 0% | 0% | 9% | 0% | 0% | 0% | 0% | 0% | 0% | 0% | 0% | 0% | 0% | 0% | 0% | 0%
O=C(Nc1n[nH]c2nc(-c3cccs3)c(Br)cc12)C1CCCC1 [SB-743341] | 21% | 21% | 32% | 7% | 0% | 23% | 4% | 0% | 0% | 0% | 15% | 0% | 4% | 6% | 16% | 24% | 7% | 11% | 25% | 3%
NS(=O)(=O)c1cccc(N/C=C2\C(=O)Nc3ccc(S(=O)(=O)Cc4c(Cl)cccc4Cl)cc32)c1 [GSK398099] | 0% | 6% | 0% | 0% | 0% | 17% | 0% | 100% | 0% | 12% | 19% | 19% | 11% | 15% | 0% | 19% | 0% | 19% | 0% | 12%
CC(C)c1cc(-c2ccc3c(N)n[nH]c3c2)nc(N)n1 [GSK2250882] | 0% | 10% | 6% | 0% | 0% | 0% | 24% | 14% | 6% | 25% | 4% | 28% | 4% | 0% | 0% | 86% | 14% | 82% | 0% | 0%
CC(C)c1ccc(O)cc1Nc1ccnc2ccc(C(F)(F)F)cc12 [GW482059] | 28% | 18% | 0% | 0% | 2% | 27% | 15% | 0% | 0% | 0% | 14% | 0% | 0% | 0% | 38% | 29% | 5% | 0% | 3% | 81%
Cc1cnc(N)c(/C=C/c2cncc(C(=O)NCCc3ccc(Cl)cc3Cl)c2)c1.Cl [GSK190937] | 31% | 23% | 0% | 0% | 5% | 0% | 10% | 16% | 0% | 19% | 6% | 7% | 9% | 0% | 7% | 3% | 79% | 0% | 5% | 13%
O=c1cc(N2CCOCC2)nc2n(Cc3ccccc3F)ccn12 [GSK2297428] | 18% | 1% | 0% | 0% | 0% | 0% | 0% | 0% | 0% | 0% | 7% | 0% | 0% | 0% | 0% | 38% | 42% | 28% | 0% | 2%
